Laboratory results from PubChem BioAssay.

Experiments:
[1] = biological target: Tumor necrosis factor receptor superfamily member 10B (Homo sapiens) (UniProt O14763); test: viability loss of caspase-8 NB7 cells with TRAIL – with/without TRAIL, luminescence panel, confirmation (AID 651596); conditions: NB7 neuroblastoma + caspase-8, TRAIL sensitization, NB7 Caspase-8, with TRAIL, mean of runs, at 10 µM, stronger effect = higher value
[2] = as above; conditions: NB7 neuroblastoma + caspase-8, without TRAIL, NB7 Caspase-8, without TRAIL, mean of runs, at 10 µM

Sequence of Tumor necrosis factor receptor superfamily member 10B (Homo sapiens) (O14763 whole entry, looked up): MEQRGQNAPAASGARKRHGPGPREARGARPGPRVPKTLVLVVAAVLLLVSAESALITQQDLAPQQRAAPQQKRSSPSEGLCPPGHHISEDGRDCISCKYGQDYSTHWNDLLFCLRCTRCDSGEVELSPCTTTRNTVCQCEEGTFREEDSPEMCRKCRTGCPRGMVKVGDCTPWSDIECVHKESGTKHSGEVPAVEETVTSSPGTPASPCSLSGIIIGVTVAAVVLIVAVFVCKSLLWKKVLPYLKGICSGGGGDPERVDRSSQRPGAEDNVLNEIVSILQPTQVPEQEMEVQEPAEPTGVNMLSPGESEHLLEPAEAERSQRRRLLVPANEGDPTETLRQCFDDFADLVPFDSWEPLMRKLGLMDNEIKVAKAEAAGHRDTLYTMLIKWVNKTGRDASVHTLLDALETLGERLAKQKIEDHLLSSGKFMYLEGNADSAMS

Q: Which activity [1] does the source give for `Cc1ccc(-c2cc(-c3ccccc3)no2)c(O)c1` here?
A: 71.8%

Q: And the activity [2]?
A: 60.2%

Q: Which activity [1] does the source give for `C[C@H](CO)N1C[C@H](C)[C@@H](CN(C)C(=O)NC2CCCCC2)Oc2c(NS(=O)(=O)c3ccccc3)cccc2C1=O` here?
A: -8.07%

Q: And the activity [2]?
A: 1.05%

Q: With `O=C(Cn1ncc(Cl)c(Cl)c1=O)c1ccc2c(c1)OCCO2` as the molecule, how does the activity [1] read?
A: 39.7%

Q: And the activity [2]?
A: 76%

Q: Which results are given for `O=C(Nc1ccc2c(c1)OCCO2)c1ccccn1`?
A: activity [1]: 75.8%; activity [2]: 69.1%

Q: With `CCC1CCCCN1Cc1nc(Cc2ccccc2Cl)no1` (stereo not given) as the molecule, how does the activity [1] read?
A: -9.55%

Q: What about the activity [2] of the same molecule?
A: -33.1%

Q: For `O=C(CSc1nnc(-c2ccc(Br)cc2)o1)Nc1cccc(C(=O)O)c1`, which activity [1] is on record?
A: 60.1%

Q: And the activity [2]?
A: 68.1%

Q: For `Cc1cc(C)cc(N2C(N)=NC(N)=NC2c2ccccc2F)c1` (stereo not given), which activity [1] is on record?
A: 51.1%

Q: And the activity [2]?
A: 72.4%

Q: Which results are given for `CC(C)c1nnc(NC(=O)c2nc(S(=O)(=O)Cc3ccc(F)cc3)ncc2Cl)s1`?
A: activity [1]: 72.9%; activity [2]: 41.8%

Q: Which activity [1] does the source give for `CC[C@H]1CN2CCc3cc(OC)c(OC)cc3C2C[C@@H]1C[C@H]1NCCc2cc(OC)c(OC)cc21` (stereo not given in full) here?
A: 70%

Q: And the activity [2]?
A: 83.4%

Q: With `C/C(=N\NC(=O)c1ccccn1)c1ccc(Cl)cc1` as the molecule, how does the activity [1] read?
A: 44%

Q: What about the activity [2] of the same molecule?
A: 46%

Q: For `Cc1ccc(C(=O)Oc2ccc(C(=O)COC(=O)c3cnccn3)cc2)cc1`, which activity [1] is on record?
A: 19.9%

Q: And the activity [2]?
A: 31.6%

Q: Which activity [1] does the source give for `O=C(/C=C/c1ccc(F)cc1)NC(=S)Nc1ccccc1C(=O)NC1CCCCC1` here?
A: -1.65%

Q: What about the activity [2] of the same molecule?
A: -0.275%

Q: With `CC(C)(C)c1ccc2c(c1)OC(C(=O)N/N=C\c1ccc[nH]1)CO2` (stereo not given) as the molecule, how does the activity [1] read?
A: 26.6%

Q: And the activity [2]?
A: 43.6%

Q: What does the source list for `COC(=O)c1sc(NC(=S)NC(=O)c2ccccc2C)nc1C`?
A: activity [1]: 58%; activity [2]: 61.3%

Q: Which results are given for `CCCc1ccc(-c2cc(C(=O)N/N=C/c3ccc([N+](=O)[O-])o3)c3ccccc3n2)cc1`?
A: activity [1]: 91.6%; activity [2]: 93.3%
